Source: PubChem BioAssay (National Center for Advancing Translational Sciences (NCATS))
G9a inh = blocks human histone lysine methyltransferase G9a; G9a H3K9 monomethylation, AlphaScreen, 2 h; Potency, µM (doses to about 102 µM), for the others: at the highest dose activity, negative = inhibition, usual class: inhibitors; actives 8.8% (n = 350,000); AID 504332; note: potency is the fitted concentration of half-maximal effect; % is set by controls: 0 for no effect and ±100 for the full control effect; nearly all actives have a fitted effect of over 75% in size
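Chemiluminescent proximity detection of H3K9 monomethylation, read after 10 min bead incubation in the dark. Reaction: 20 nM G9a, 500 nM biotin-H3K9 peptide, 20 uM SAM cofactor, 2 h, room temperature, following 15 min enzyme-compound preincubation.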
JMJD2A Tudor = blocks the human JMJD2A Tudor domain. O75164. AlphaScreen JMJD2A-Tudor / H3K4me3 peptide binding. Potency, µM (doses to about 114 µM), for inactives: at the top dose activity change, negative = inhibition, usual class: inhibitors. actives 4.4% (n = 390,000). AID 504339; note: potency is the fitted concentration of half-maximal effect; % is set by controls: 0 for no effect and ±100 for the full control effect; nearly all actives have a fitted effect of over 50% in size
L3MBTL1 inh = L3MBTL1 (human) inhibition. AID 485360. AlphaScreen L3MBTL1–H3K9me1 peptide binding. Potency, µM (series often up to 57.1 µM), for inactives: at the top dose activity, negative = inhibition, actives largely listed as inhibitors. actives 0.66% (n = 230,000). Q9Y468; note: potency is the fitted concentration of half-maximal effect; % is set by controls: 0 for no effect and ±100 for the full control effect; nearly all actives have a fitted effect of over 60% in size
Target sequence (Q9Y468 whole entry, looked up): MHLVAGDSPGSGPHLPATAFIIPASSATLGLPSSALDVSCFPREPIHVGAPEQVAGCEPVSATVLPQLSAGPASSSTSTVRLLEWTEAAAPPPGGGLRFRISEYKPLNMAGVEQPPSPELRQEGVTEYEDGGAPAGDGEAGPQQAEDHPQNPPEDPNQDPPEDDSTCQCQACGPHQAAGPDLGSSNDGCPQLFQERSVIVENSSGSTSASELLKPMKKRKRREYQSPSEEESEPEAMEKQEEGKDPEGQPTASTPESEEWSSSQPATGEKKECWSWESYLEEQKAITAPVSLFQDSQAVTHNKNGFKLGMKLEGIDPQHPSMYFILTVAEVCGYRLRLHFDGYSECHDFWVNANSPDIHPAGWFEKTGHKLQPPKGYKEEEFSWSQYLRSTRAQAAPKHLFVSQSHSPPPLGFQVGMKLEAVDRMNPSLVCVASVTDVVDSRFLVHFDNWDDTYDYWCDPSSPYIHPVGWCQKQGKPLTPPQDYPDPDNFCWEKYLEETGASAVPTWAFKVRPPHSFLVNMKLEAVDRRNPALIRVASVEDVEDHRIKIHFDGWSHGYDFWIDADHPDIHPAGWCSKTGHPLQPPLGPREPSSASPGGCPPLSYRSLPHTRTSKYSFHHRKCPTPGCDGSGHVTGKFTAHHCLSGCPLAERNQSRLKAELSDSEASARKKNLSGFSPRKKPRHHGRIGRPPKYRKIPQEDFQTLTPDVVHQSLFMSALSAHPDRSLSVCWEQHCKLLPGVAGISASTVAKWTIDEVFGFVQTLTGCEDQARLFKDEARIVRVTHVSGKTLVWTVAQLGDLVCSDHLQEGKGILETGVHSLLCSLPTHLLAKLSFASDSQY
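AlphaScreen proximity signal between nickel-chelate acceptor and streptavidin donor beads (final 10 ug/mL) reports binding of 50 nM L3MBTL1 to 75 nM biotin-H3 K9me1 peptide; complex incubated with compounds 30 min at room temperature; cefsulodin titration as control.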
BAZ2B block = BAZ2B (human) inhibition | Q9UIF8 | AlphaScreen BAZ2B-H3K14Ac peptide displacement | AID 504333 | actives 4.4% (n = 360,000) | Potency, µM (top dose mostly 114 µM), without a hit: at the top dose activity change, negative = inhibition, most hits filed as inhibitors; note: potency is the fitted concentration of half-maximal effect; % is set by controls: 0 for no effect and ±100 for the full control effect; nearly all actives have a fitted effect of over 60% in size
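BAZ2B 50 nM plus b-H3(5-23)K14Ac 50 nM, PBS pH 7.4/0.01% Tween-20, 30 min RT; compound added (max 110 uM), 30 min RT; streptavidin donor/Ni-chelate acceptor beads 10 ug/mL final, 20 min dark; AlphaScreen read.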
HP1b chromo inh = HP1-beta chromodomain-methylated histone interaction inhibition; P83916; Potency, µM (doses to about 114 µM), without a hit: at the highest dose activity change, negative = inhibition, actives largely listed as inhibitors; AID 540317; AlphaScreen HP1-beta / biotin-H3K9me3 peptide binding; actives 0.56% (n = 390,000); note: potency is the fitted concentration of half-maximal effect; nearly all actives have a fitted effect of over 70% in size
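Compound inhibition of the preformed complex between 50 nM HP1-beta and 50 nM biotinylated H3K9me3 peptide was read by AlphaScreen. Buffer was PBS pH 7.4 with 0.01% Tween-20. Incubations ran 30 min at room temperature, with 10 ug/mL donor/acceptor beads.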
PI5P4K alpha inh = blocks human PI5P4K alpha kinase activity | P48426 | max response, % | actives 1.2% (n = 330,000) | AID 652105 | PI5P4Kalpha enzyme, ADP-Glo luminescence, 60 min; hits give low values; active = max response of -50% or lower; inconclusive = between -30% and -50%; inactive = -30% or higher; note: value at the top dose of about 77 µM; % is set by controls: 0 for no effect and ±100 for the full control effect
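ADP-Glo luminescence end-point read after a 60 min room-temperature kinase reaction of PI5P4Kalpha plus substrate, initiated with ATP at 5 microM final. Buffer: 0.038 M HEPES pH 7.4, EGTA, 0.1% CHAPS, 5% DMSO.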
Numbers without * were called inactive; ? = inconclusive; . = not tested or not shown; ! = repeats disagree; [ ] = another dose, or the depositor's remark. An excerpt weighted towards active compounds, which were near 11% of everything screened. Unless noted, calls come from the whole dose curve; as a rule, active = well fitted inhibition curve with a large enough effect; inconclusive = small, poorly fitted or top-dose-only effect; inactive = no such curve, though single readings can be large or run the other way.

SMILES	G9a inh	JMJD2A Tudor	L3MBTL1 inh	BAZ2B block	HP1b chromo inh	PI5P4K alpha inh
N#Cc1ccc(C(=O)N2CCN(c3nc4ccc(F)cc4s3)CC2)cc1	5%[59 µM]	0%	.	0%	40%	.
N#CCCN	-17%[59 µM]	.	.	.	.	.
COc1ccc(Nc2cc(C)c3cc(NC(=O)c4ccccc4Cl)ccc3n2)cc1	?	?	.	-35%	-3%	.
Cc1ccc(CN2CC3CC(C2)c2cccc(=O)n2C3)cc1 (stereo unspecified)	-34%[12.7 µM]	-26%	.	-8%	16%	.
COC[C@H]1OC(=O)c2coc3c2[C@@]1(C)C1=C(C3=O)C2CCC(=O)[C@@]2(C)C[C@H]1OC(C)=O (stereo partly specified)	28µM*!	.	.	.	.	.
C=CCn1c(O)c(C(C)=Nc2ccc3c(c2)CCC3)c(=O)[nH]c1=O	-15%	-8%	-5%	-16%	5%	-14
Cc1cc(/C=C2\C(=O)NC(=O)N(c3ccccc3)C2=O)c(C)n1-c1ccc(C(=O)O)c(Cl)c1	45µM*	-26%	?	?	5%	?
COc1cc(CC2(CCc3ccncc3)C(=O)NC(=O)NC2=O)cc(OC)c1OC	6%	-15%	-1%	-12%	-18%	2
COc1cccc(-n2c(/C=C/c3ccccc3O)nc3ccccc3c2=O)c1	-11%[59 µM]	-3%	.	-1%	23%	.
CC[C@H](C)[C@H](NC(=O)[C@H](CCCN=C(N)N)NC(=O)[C@H](CCCN=C(N)N)NC(=O)[C@H](CC(C)C)NC(=O)[C@H](Cc1ccccc1)NC(=O)CNC(=O)CNC(=O)[C@@H](N)Cc1ccc(O)cc1)C(=O)N[C@@H](CCCN=C(N)N)C(=O)N1CCC[C@H]1C(=O)N[C@@H](CCCCN)C(=O)N[C@@H](CC(C)C)C(=O)N[C@@H](CCCCN)C(=O)O	37%[59 µM]	.	.	.	.	.
C#CCOCCOCCOCCNc1nc(N2CCN(C(=O)CCCCCCCCCCNC(=O)[C@H]([C@@H](C)CC)n3cc(CCCCN=C(N)N)nn3)CC2)nc(N2CCN(C(=O)CCCCCCCCCCNC(=O)[C@H](CO)n3cc(CCCCCN)nn3)CC2)n1	-8%[2.33 µM]	56µM*	-9%	50µM*	?	?
CN1CC(CNC(=O)OCc2ccccc2)CC2c3cccc4c3c(cn4C)CC21 (stereo unspecified)	-44%[2.33 µM]	.	.	.	.	.
CC1CCCC(C2(O)C(=O)Nc3ccccc32)C1=O (stereo unspecified)	1.8µM*	-6%	10%[11.4 µM]	-33%	4%	-5
CN1C2CCC1/C(=C/c1ccccn1)C(=O)/C2=C\c1ccccn1	?	79µM*	-1%	-24%	-3%	-7
COc1ccc(CNC(=O)CSCc2cnn(-c3ccccc3)c2-n2cccc2)cc1OC	-40%[59 µM]	-30%	.	28µM*	-13%	.
COc1ccccc1N1CCN(S(=O)(=O)c2ccc3c(c2)oc(=O)n3C)CC1	3%[59 µM]	-16%	.	?	8%	5
c1ccc2nc(N3CCNCC3)ccc2c1	11µM*!	-12%	9%	0%	26%	-1
N#CC(C#N)=Cc1ccc(O)c(O)c1	8.4µM*	?	22µM*	79µM*	3%	-12
O=C1NC(=O)C(=C/C=C/c2coc3ccc(Br)cc3c2=O)C(=O)N1	8.9µM*	.	-27%	-34%	.	.
COC(=O)c1c(Sc2ccccc2)c2ccccc2n1C	24%[0.501 µM]	81%	.	30%	68%	4
Cn1c(=O)oc2cc(S(=O)(=O)N3CCCC(C(=O)N4CCN(c5cccc(Cl)c5)CC4)C3)ccc21 (stereo unspecified)	?	-15%	.	-12%	27%	.
Cc1ccccc1N1CCN(Cc2ccc3c(c2)OCO3)CC1	7.9µM*	5.6µM*	4%	?	4%	1
Cc1ccc(-c2nn(C)c(=O)c3ccccc23)cc1CNC(=O)/C=C/c1ccccc1	.	-16%	32%	12%	16%	-1
COc1ccc(CCNCc2ccccc2F)cc1	7%	20µM*	.	45µM*	-29%	0
CCOc1ccc(NC(=O)CN(c2ccc(Cl)cc2C)S(=O)(=O)c2ccccc2)cc1	-42%[59 µM]	-12%	.	?	20%	.
SMILES	G9a inh	JMJD2A Tudor	L3MBTL1 inh	BAZ2B block	HP1b chromo inh	PI5P4K alpha inh
NS(=O)(=O)c1ccc(N=Nc2c(O)[nH]c(=S)[nH]c2=O)cc1	.	1%	49%	-15%	22%	?
Cc1cccc(C)c1Oc1nc(-c2ccccc2)ncc1S(=O)(=O)c1ccccc1	0%	6%	-3%	14%	45%	3
Fc1ccccc1CNC1CN2CCC1CC2 (stereo unspecified)	?	40µM*	6%	-14%	-3%	0
CSc1nc(N)c(N=Nc2ccc([As](=O)(O)O)cc2)c(=O)[nH]1	8.9µM*	?	-5%	-18%	41%	-18
N#Cc1ccc(CN2CC[C@@]3(CCCNC3)C2)cc1	-10%[12.7 µM]	.	.	.	.	.
COC(=O)C1=C(c2ccc(OCc3ccccc3)cc2)C[C@@H]2CC[C@H]1N2C(=O)NCc1ccc(N(C)C)cc1	9%[2.33 µM]	?	-7%	8.9µM*	42%	9
S=c1[nH]nc(C2CC2)n1Cc1ccccc1	6.3µM*	16µM*	-19%	.	-16%	7
COc1cc(Cc2ccc(N)c(OC)c2)ccc1N	71µM*	?	-1%	?	-21%	0
O=[N+]([O-])/C=C1\NCCN1Cc1ccc(Cl)nc1	50µM*!	-12%	1%	5%	-25%	-8
Cc1cccc(CN2CCN(Cc3ccc(Cl)cc3)CC2)c1	7.1µM*	1.1µM*	.	32µM*	?	1
N#CC(=Cc1ccc(O)c(O)c1)C(N)=S	5µM*	.	.	.	.	.
O=C(O)C1Sc2[nH]c(=O)sc2C2c3cc(Cl)ccc3OC(=O)C12 (stereo unspecified)	28µM*	?	-12%	?	-16%	?
CN1C[C@@H](CS(=O)(=O)N(C)C)C[C@@H]2c3cccc4c3c(cn4C)C[C@H]21	19%[12.7 µM]	.	.	.	.	.
CCOc1ccccc1N=C1SCCCN1C	5µM*	79µM*	-3%	3%	31%	.
COc1cc2c3c(c1OC)-c1cc(O)ccc1CC3NCC2 (stereo unspecified)	-37%[12.7 µM]	3%	.	-36%	22%	-6
COc1ccc(Cn2c(=O)oc3ccc(C)cc32)cc1OC	10%[12.7 µM]	-10%	8%	-2%	65%	-2
C=CCn1c(O)c(C(=O)CCCCCC)c(=O)[nH]c1=O	12%[59 µM]	-15%	-2%	-6%	37%	-16
N#Cc1c(/N=C/C2C(=O)NC(=S)NC2=O)sc2c1CCCC2	28µM*	-34%	-7%	?	6%	-55*
O=c1[nH]c(=S)[nH]c(O)c1N=Nc1ccc2c(c1)OCCO2	?	-9%	-23%	-27%	24%	-30
Cc1ccc(CNC(=O)c2ccc(CSc3nc4ccncc4n3Cc3ccc(C)cc3)cc2)cc1	20%[59 µM]	-17%	.	10%	44%	.
N#CC1(c2ccccc2)CCN(C2CC(=O)N(c3ccc(F)cc3)C2=O)CC1 (stereo unspecified)	.	-5%	-1%	-6%	38%	11
c1ccc(N2CC3(CCNCC3)C2)nc1	-8%[12.7 µM]	.	.	.	.	.
CCCCCCCCCCCCCCCCOC[C@@H](O)COP(=O)([O-])OCC[N+](C)(C)C	26%[59 µM]	.	.	.	.	.
